# From PubChem
# Shown are actives, neighbours in structure and some others; about 3.9% of the full set was active somewhere.
# HT1080 IDH1KD tx = HT-1080 IDH1 knockdown cell toxicity (counter line); HT-1080 IDH1 knockdown viability, ATP luminescence, 48 h; Potency, µM (top dose mostly 46.1 µM), usual class: cytotoxic; 360,000 compounds, 2% hits
#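 Knockdown cells (IDH1KD HT-1080) received compounds 2 h after plating at 750 cells/well and were kept 48 h at 37 °C in 5% FBS RPMI. A CellTiter-Glo luminescence read gave % activity for curve fitting.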
# ATXN2 expr inh = reduces ATXN2 reporter expression in HEK-293 cells | HEK-293 ATXN2-luciferase reporter, luminescence, 24 h | Potency, µM (series often up to 57 µM), hits mostly inhibitors | 360,000 compounds, 0.72% hits; note: nearly all actives have a fitted effect of over 55% in size
#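 ATXN2-luciferase reporter cells (luciferase flanked by upstream and downstream ATXN2 gene portions) were treated 24 h at 37 °C with compounds at up to 57 uM. SteadyGlo luminescence gave expression; GF-AFC fluorescence gave viability.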
# HT1080NT lethal = kills 2HG-producing HT-1080-NT fibrosarcoma cells | 360,000 compounds, 1.6% hits | HT-1080-NT fibrosarcoma viability, CellTiter-Glo ATP luminescence, 48 h | Potency, µM (doses to about 46.1 µM), actives largely listed as cytotoxic;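 note: NT is the 2HG producing partner of a matched IDH1 knockdown line; nearly all actives have a fitted effect of over 55% in size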
#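 HT-1080-NT; 750 cells/well; 5% FBS RPMI; 48 h compound, 37 degrees C; CellTiter-Glo luminescence; curve fitting and curve-class assignment.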
# S2 tox = cell viability loss in ATXN counter-screen. 400,000 compounds, 0.49% hits. Potency, µM (top dose mostly 56.7 µM), most hits filed as cytotoxic. S2 cells (HEK-293 line with an ATXN2-luciferase reporter) viability, CellTiter-Fluor protease fluorescence, 24 h; note: nearly all actives have a fitted effect of over 40% in size
# TGFb SMAD3 inh = inhibitors of TGF-b signaling; HepG2 CAGA-GFP TGF-b/SMAD3 reporter, GFP fluorescence, 18 h; TGF-beta stimulated, 500 pg/mL final; Potency, µM (top dose mostly 46.1 µM), actives largely listed as inhibitors; 410,000 compounds, 1.2% hits; AID 588855; note: nearly all actives have a fitted effect of over 65% in size
#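 HEPG2 CAGA-GFP, 1000 cells/well; 2 h settle, 37 C; cpd via pin tool; TGF-b 500 pg/mL final; 18 h, 37 C; GFP imaging ex488/em500-530; %Activity normalised to -TGF-b and +DMSO controls; CRC fit, curve class.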
# HepG2 viability = HepG2 cytotoxicity, counter-screen for TGF-b inhibitors; HepG2 CAGA-GFP viability, ATP luminescence, 18 h; Potency, µM (top dose mostly 46.1 µM), most hits filed as cytotoxic; 410,000 compounds, 0.76% hits
#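 HepG2 CAGA-GFP cells (1000/well, DMEM with 1% FBS) received compound, then TGF-beta at 500 pg/mL final, and were incubated 18 hours at 37 degrees C. Viability was read by CellTiter-Glo luminescence. Media-only wells were set as complete cell-killing and DMSO as no toxicity.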
# Numbers stand for hits; – = inactive; ? = inconclusive; · = no result shown. Calls come from the whole dose curve; as a rule, active = well fitted curve in the direction sought with a large enough effect; inconclusive = small, poorly fitted or top-dose-only effect, or another doubt; inactive = no such curve, though single readings can be large; an effect the other way counts as inactive or inconclusive.
SMILES,HT1080 IDH1KD tx,ATXN2 expr inh,HT1080NT lethal,S2 tox,TGFb SMAD3 inh,HepG2 viability
CC(NC(=O)c1ccco1)c1nnc2n1CCN(Cc1ccc(N(C)C)cc1)CC2 (stereo not given),·,·,·,–,·,·
c1ccc(CN=C(NCc2ccccc2)NCc2ccccc2)cc1,16µM,?,?,–,?,22µM
CCc1nnc(SCC(=O)Nc2cc(Cl)c(OC)cc2OC)c2cc3oc(C)cc3n12,·,·,·,·,–,–
O=C1NC[C@H](Cc2ccccc2)N(C[C@H]2CCCN2C[C@H](Cc2ccccc2)N2C[C@H](Cc3ccccc3)N(CC3CCCCCC3)C(=O)C2=O)C1=O,?,?,?,17.8µM,?,–
CCCc1ncc(C(=O)O)s1,·,–,·,–,·,·
O=C1NC[C@@H](CCCCN2C[C@H](Cc3ccccc3)N(CCC3CCCCC3)C(=O)C2=O)N(Cc2ccccc2)C1=O,20.6µM,–,?,–,·,·
COc1ccccc1C(=O)Oc1c(Sc2ccccc2)c(C)nn1C(C)(C)C,·,–,·,–,?,–
CCCc1c(-c2cccc(Cl)c2)ncn1Cc1cccc(-c2ccccc2)c1,23.1µM,·,?,·,·,·
CC(C)CCCCCCCCCCCCC(=O)NCC(=O)NC1C(O)C(O)C(Nc2ncnc3nc[nH]c23)OC1C(O)CO (stereo not given),0.164µM,–,?,–,?,–
O=[N+]([O-])c1c(Nc2ccccc2O)ccc2nonc12,–,–,–,?,–,–
CC(C)C1N=C(c2ccc3c(c2)OCO3)CC(c2ccccc2O)N1 (stereo not given),?,?,?,28µM,?,–
CC(C)(C)n1ncc2c(=O)n(Cc3ccc(F)cc3)cnc21,·,·,·,·,–,–
COc1cc(/C=C/c2ccc3c(Br)cc(Br)c(O)c3n2)ccc1O,?,·,?,?,?,–
O=C(Nc1cccc(S(=O)(=O)NC2=NCCC2)c1)c1cc(-c2ccccn2)nc2ccccc12,?,–,23µM,–,–,–
COc1cccc(OCC(=O)Nc2cc(Cl)ccc2Oc2ccccc2)c1,–,28µM,–,?,–,–
CCOC(=O)C1CCN(C(=O)Cn2ncc3c4ccccc4n(Cc4ccccc4)c3c2=O)CC1,·,·,·,·,?,–
NC(=O)c1c(NC(=O)c2ccccc2)sc2c1CCN(Cc1ccccc1)C2,–,–,?,–,–,–
O=S(=O)(c1cccc(F)c1)N1CCN(c2nc(-c3cccs3)nc3ccccc23)CC1,·,·,·,·,–,–
O=C(NC(c1ccc(-c2ccccc2)cc1)c1cnccn1)C1CCN(CCCOc2ccccc2)CC1 (stereo not given),9.2µM,?,?,31.6µM,?,–
CCN1CCc2c(OCC(=O)N3N=C(c4cccs4)CC3c3ccc(F)cc3)cccc2C1=O (stereo not given),?,?,?,–,–,–
CCN1C(=O)CC(c2ccccc2)N(C2CCCC2)c2nc(Nc3ccc(C(=O)NC4CCN(C)CC4)cc3OC)ncc21 (stereo not given),23.1µM,?,?,·,?,12.6µM
CCC(Sc1nc(=O)cc(N)n1-c1cccc(C)c1)C(=O)Nc1cc(C)on1 (stereo not given),–,–,–,–,3.5µM,–
COc1ccc([C@@H]2CC(=O)c3c(O)cc(O[C@@H]4O[C@H](CO[C@@H]5O[C@@H](C)[C@H](O)[C@@H](O)[C@@H]5O)[C@@H](O)[C@H](O)[C@@H]4O)cc3O2)cc1O,·,–,·,·,·,·
O=C1/C(=C\c2cccc([N+](=O)[O-])c2O)SC(=S)N1Cc1ccccc1,–,?,–,?,10µM,–
COc1ccc(/C(C)=C/C(=O)O)c(OC)c1,·,–,·,–,·,·
SMILES,HT1080 IDH1KD tx,ATXN2 expr inh,HT1080NT lethal,S2 tox,TGFb SMAD3 inh,HepG2 viability
O=C(Nc1ccc(OCc2cc(=O)n3c4c(sc3n2)CCCC4)cc1)c1ccccc1,·,–,·,–,–,–
CC12CC3CC(C)(C1)CC(C(=O)NC(=S)N1CCOCC1)(C3)C2,–,–,11µM,–,?,–
CC1(C)N=C(N)N=C(N)N1c1ccccc1,1.64µM,–,3.66µM,–,–,–
Cn1cnnc1Sc1ccc(CN2CCOc3ccc(C4=CCCCC4)cc3C2)o1,·,·,·,–,·,·
CCOc1ccc(NC(=O)CN2CCN(CC(=O)Nc3ccc(Cl)c(C(F)(F)F)c3)CC2)cc1,?,?,?,?,?,13µM
CNc1cccc(-c2ccc(C(C)=O)s2)n1,–,–,?,–,–,–
CCc1ccc(-c2cn3c(n2)sc2cc(C(=O)NCCc4ccc(OC)cc4OC)ccc23)cc1,·,·,·,·,–,–
Cc1nc(-c2ccc(Cl)cc2)sc1CCNC(=O)c1cccs1,·,?,·,?,?,–
Oc1cc2c(cc1C(c1ccc(Br)cc1)N1CCCC1)OCO2 (stereo not given),?,–,?,–,?,14µM
Cc1nn(-c2ccccn2)c2c1-c1nc(N)sc1CC2,·,·,·,·,–,–
CN(C)CCn1c(=N)n(CC(O)c2ccc(Cl)c(Cl)c2)c2ccccc21 (stereo not given),?,–,23.1µM,?,?,–
CC1=CC(C)(C)Nc2ccc(OC(=O)c3ccco3)cc21,?,32µM,2.8µM,?,–,–
COc1ccc(NS(=O)(=O)c2cc(Br)cc3c2N(C(C)=O)CC3)cc1,12µM,–,18µM,–,–,–
Cc1ccc2cc(CN(CCN3CCCC3)C(=O)Nc3ccccc3)c(=O)[nH]c2c1C,?,–,?,–,–,–
CCCCCOc1ccc(Br)cc1/C(C)=N/NC1=NCCN1,5.2µM,?,6.5µM,?,?,–
